Reference: ChEMBL document CHEMBL1961873, “Compounds: GSK PKIS; Assays: Nanosyn kinase panel” (2012)
Values joined by “and” are separate entries in the source; they are usually repeats but may differ in a detail not shown here. Identical values can stand only once.

Assays:
[1] = tested on: Tyrosine-protein kinase ABL1 (Homo sapiens), P00519 [T315I]; settings: at 1 µM
[2] = tested on: Tyrosine-protein kinase ABL1 (Homo sapiens), P00519 [Y253F]; settings: at 0.1 µM
[3] = tested on: Tyrosine-protein kinase ABL1 (Homo sapiens), P00519 [Y253F]; settings: at 1 µM
[4] = target: Tyrosine-protein kinase ABL1 (Homo sapiens) (UniProt P00519); settings: at 0.1 µM
[5] = target: Tyrosine-protein kinase ABL1 (Homo sapiens) (UniProt P00519); settings: at 1 µM
[6] = target: ALK tyrosine kinase receptor (Homo sapiens) (UniProt Q9UM73); settings: at 0.1 µM
[7] = target: ALK tyrosine kinase receptor (Homo sapiens) (UniProt Q9UM73); settings: at 1 µM
[8] = target: Tyrosine-protein kinase ABL2 (Homo sapiens) (UniProt P42684); settings: at 0.1 µM
[9] = target: Tyrosine-protein kinase ABL2 (Homo sapiens) (UniProt P42684); settings: at 1 µM
[10] = target: Tyrosine-protein kinase receptor UFO (Homo sapiens) (UniProt P30530); settings: at 0.1 µM;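 note: values are mean percent inhibition of AXL from the GSK PKIS screen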
Tyrosine-protein kinase receptor UFO (Homo sapiens), sequence (P30530 whole entry): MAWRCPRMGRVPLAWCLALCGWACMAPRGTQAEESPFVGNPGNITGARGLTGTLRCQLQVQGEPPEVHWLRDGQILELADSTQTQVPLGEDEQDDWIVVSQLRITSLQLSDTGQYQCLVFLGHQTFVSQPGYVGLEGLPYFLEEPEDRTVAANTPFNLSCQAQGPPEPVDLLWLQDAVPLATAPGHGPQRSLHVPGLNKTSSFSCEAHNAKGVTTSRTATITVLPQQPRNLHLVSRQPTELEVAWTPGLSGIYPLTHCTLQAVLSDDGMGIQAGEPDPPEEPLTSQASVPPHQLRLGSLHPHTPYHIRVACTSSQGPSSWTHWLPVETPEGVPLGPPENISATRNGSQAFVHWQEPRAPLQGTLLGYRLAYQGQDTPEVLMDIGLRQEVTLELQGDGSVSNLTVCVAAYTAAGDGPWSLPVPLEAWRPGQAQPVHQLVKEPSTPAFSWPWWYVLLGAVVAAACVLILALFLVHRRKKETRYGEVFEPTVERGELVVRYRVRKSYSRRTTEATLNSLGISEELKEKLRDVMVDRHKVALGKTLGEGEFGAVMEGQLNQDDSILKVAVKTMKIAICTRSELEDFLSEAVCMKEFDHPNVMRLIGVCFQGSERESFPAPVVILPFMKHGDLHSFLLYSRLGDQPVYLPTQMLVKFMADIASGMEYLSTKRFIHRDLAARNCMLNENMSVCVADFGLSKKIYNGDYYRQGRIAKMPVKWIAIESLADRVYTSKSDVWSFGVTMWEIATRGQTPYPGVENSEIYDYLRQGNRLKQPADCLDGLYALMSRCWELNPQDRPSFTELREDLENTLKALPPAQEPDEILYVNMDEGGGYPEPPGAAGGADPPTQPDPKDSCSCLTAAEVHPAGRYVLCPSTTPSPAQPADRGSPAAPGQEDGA

ALK tyrosine kinase receptor (Homo sapiens), sequence (Q9UM73 19-1620 limits assumed): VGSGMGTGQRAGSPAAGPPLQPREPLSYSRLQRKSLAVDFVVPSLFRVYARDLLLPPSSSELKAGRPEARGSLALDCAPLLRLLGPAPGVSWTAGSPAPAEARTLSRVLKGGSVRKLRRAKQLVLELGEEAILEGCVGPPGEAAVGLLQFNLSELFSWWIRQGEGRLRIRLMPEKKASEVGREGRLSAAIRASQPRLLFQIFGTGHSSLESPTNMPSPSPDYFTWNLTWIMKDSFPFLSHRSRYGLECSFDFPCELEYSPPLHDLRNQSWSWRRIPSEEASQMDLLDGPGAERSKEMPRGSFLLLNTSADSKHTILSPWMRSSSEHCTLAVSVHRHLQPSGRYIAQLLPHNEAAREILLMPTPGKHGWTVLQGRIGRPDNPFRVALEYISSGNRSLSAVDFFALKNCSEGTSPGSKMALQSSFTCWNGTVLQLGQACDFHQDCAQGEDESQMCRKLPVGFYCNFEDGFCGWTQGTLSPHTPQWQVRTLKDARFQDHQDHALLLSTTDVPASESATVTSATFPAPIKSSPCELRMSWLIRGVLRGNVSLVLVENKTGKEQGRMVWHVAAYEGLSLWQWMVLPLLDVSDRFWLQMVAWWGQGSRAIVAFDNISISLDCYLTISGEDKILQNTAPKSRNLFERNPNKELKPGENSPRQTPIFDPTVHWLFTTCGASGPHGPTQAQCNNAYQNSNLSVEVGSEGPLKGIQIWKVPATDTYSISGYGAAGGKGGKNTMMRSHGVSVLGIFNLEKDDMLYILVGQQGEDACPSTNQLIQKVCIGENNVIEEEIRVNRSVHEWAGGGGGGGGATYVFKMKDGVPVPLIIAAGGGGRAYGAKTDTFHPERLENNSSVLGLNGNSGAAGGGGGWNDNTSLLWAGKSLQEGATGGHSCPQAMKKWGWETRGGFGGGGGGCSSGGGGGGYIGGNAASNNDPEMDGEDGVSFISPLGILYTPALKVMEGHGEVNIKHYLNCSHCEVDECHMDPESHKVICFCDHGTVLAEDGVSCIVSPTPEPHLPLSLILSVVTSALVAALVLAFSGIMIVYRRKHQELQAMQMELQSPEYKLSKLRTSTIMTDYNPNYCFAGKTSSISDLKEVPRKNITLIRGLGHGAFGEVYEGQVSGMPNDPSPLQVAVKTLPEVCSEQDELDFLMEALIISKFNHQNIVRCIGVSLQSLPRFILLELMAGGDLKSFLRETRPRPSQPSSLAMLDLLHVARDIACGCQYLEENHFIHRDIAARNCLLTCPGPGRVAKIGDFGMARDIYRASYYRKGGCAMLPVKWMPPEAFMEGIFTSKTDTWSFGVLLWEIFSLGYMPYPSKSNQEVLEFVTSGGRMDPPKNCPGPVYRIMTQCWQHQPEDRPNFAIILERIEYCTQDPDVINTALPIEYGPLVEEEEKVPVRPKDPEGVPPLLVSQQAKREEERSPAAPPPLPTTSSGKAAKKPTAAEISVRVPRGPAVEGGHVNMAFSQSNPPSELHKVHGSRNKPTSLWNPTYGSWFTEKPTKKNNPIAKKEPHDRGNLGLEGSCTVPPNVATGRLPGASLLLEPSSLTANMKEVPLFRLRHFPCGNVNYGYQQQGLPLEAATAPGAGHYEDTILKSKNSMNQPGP
Tyrosine-protein kinase ABL2 (Homo sapiens), sequence (P42684 whole entry): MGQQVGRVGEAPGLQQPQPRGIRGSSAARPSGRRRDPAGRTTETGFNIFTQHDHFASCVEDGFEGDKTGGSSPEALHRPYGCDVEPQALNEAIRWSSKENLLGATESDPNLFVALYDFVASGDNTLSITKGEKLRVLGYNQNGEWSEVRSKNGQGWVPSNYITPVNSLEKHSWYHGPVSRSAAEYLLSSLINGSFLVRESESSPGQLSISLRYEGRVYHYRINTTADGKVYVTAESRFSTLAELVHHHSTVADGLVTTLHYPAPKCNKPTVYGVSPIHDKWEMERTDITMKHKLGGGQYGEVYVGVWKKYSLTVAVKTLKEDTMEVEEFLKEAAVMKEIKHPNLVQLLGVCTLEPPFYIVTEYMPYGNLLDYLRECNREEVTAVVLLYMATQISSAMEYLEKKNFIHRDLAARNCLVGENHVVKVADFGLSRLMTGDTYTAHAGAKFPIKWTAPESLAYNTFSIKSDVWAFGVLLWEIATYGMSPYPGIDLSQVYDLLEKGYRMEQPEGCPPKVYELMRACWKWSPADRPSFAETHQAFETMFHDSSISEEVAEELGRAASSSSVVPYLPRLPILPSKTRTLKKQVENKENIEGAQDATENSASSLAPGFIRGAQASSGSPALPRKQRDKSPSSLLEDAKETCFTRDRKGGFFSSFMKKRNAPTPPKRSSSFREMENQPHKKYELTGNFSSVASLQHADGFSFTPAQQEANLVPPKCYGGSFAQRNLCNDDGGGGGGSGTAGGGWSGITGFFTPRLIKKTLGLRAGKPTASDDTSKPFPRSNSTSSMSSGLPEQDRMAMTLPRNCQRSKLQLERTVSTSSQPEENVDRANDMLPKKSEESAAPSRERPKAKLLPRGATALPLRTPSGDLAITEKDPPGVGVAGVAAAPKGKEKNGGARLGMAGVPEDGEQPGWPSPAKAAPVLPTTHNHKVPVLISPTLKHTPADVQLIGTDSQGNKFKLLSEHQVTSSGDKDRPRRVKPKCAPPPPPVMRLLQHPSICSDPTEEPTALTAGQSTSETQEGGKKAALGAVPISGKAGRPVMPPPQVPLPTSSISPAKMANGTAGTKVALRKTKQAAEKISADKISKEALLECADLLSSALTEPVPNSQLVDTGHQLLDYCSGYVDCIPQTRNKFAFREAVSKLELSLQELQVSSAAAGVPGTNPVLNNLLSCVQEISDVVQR

Row | Structure (SMILES) | inhibition [1] | inhibition [2] | inhibition [3] | inhibition [4] | inhibition [5] | inhibition [6] | inhibition [7] | inhibition [8] | inhibition [9] | inhibition [10]
1 | CNC(=O)c1sc(-n2cnc3cc(OC)c(OC)cc32)cc1OCc1ccccc1C(F)(F)F | 4.16% | 2.46% | 10.3% | 8.39% | 17.2% | 3.52% | 5.76% | 5.79% | 13.2% | -4.3%
2 | O=C(O[C@H]1CN[C@H](C#Cc2cc3ncnc(Nc4ccc5c(cnn5Cc5ccccc5)c4)c3s2)C1)N1CCOCC1 | 0.36% | -0.26% | 0.7% | -0.22% | 2.55% | -0.47% | 0.05% | -0.58% | 2.25% | 0.41%
3 | CN(c1ccc(NC(=O)NCCN2CCOCC2)cc1)c1ccnc(Nc2ccc(CS(C)(=O)=O)cc2)n1 | 30.3% | 6.51% | 22.1% | 4.29% | 21.8% | 2.33% | 5.11% | 6.09% | 36% | -1.83%
4 | CNC(=O)c1ncccc1Nc1nc(Nc2cc3c(cc2OC)CCCN3C(=O)CN(C)C)nc2[nH]ccc12 | 2.23% | 3.84% | 3.74% | 4.98% | 7.6% | 94.4% | 90.8% | 2.06% | 5.83% | 10.8%
5 | Cc1ccc(-c2cc3c(NC(=O)C4CC4)ncnc3o2)cc1 | 14% | 7.48% | 29.1% | 5.87% | 30.4% | 4.09% | 10.7% | 3.64% | 2.5% | -6.86%
6 | CNC(=O)c1cncc(/C=C/c2ccccc2C)c1 | 4.28% | 6.17% | 31.7% | 5.99% | 25.9% | 4.09% | 4.22% | 6.78% | 16.1% | -3.18%
7 | c1ccc(-c2n[nH]cc2-c2ccnc(-c3ccc(OCCn4ccnc4)cc3)c2)nc1 | 7.34% | 31.8% | 78.8% | 30.5% | 68.8% | -0.73% | 3.68% | 5.73% | 56.4% | -0.5%
8 | Nc1ncnc2occ(-c3ccc(NC(=O)Nc4cc(C(F)(F)F)ccc4F)cc3)c12 | 91.1% and 85% | 10.7% and 5.56% | 44.9% and 29.1% | 10.9% and 4.97% | 58.9% and 35.7% | 2.84% and -1.14% | 22.8% and 12.6% | 25.2% and 23.9% | 64.2% and 56.4% | -3.96% and -3.19%
9 | COC(=O)Nc1nc2ccc(Oc3ccc(NC(=O)Nc4cc(C(F)(F)F)ccc4F)cc3)cc2s1 | 92.6% | 32.2% | 75.7% | 42.7% | 79.8% | 0.95% | 6.26% | 51.4% | 73.6% | 13.7%
10 | c1cnn2ncc(-c3ccnc(NCCCN4CCOCC4)n3)c2c1 | 3.23% | 4.67% | 1.93% | 2.22% | 6.5% | 2.15% | 3.78% | 2.25% | 1.19% | -7.99%
11 | COc1cccc(Nc2nccc(-c3cnn4ncccc34)n2)c1 | 30% | 7.39% | 39.2% | 4.97% | 40.9% | 5.36% | 32.3% | 6.41% | 44.2% | -0.07%
12 | CCS(=O)(=O)c1ccc(OC)c(Nc2ncc(-c3cccc(C(C)=O)c3)o2)c1 | 8.41% | 25.4% | 72.3% | 13.4% | 60.2% | 2.32% | 2.87% | 13% | 60.8% | -3.14%
13 | Nc1nccc(-c2c(-c3ccc(F)cc3)ncn2C2CCNCC2)n1 | 1.38% and 1.78% | -2.62% and 1.74% | 3.43% and 4.65% | -2.44% and 0.45% | 7.89% and 5.4% | -2.83% and 0.4% | -1.85% and 1.82% | -2.01% and -0.73% | 3% and 19.3% | 3.6% and 1.09%
14 | O=C(O[C@H]1CN[C@H](C#Cc2cc3ncnc(Nc4ccc5c(ccn5Cc5cc(F)ccc5F)c4)c3s2)C1)N1CCOCC1 | 3.69% | 2.24% | 4.4% | 3.14% | 3.38% | 4.15% | 4.73% | 1.18% | 1.47% | -7.4%
15 | COc1cc(N2CCN(C(C)C)CC2)ccc1Nc1nc(Nc2cccc(F)c2C(=O)O)c2cc[nH]c2n1 | 7.98% | 4.3% | 5.73% | 5.38% | 5.63% | 68.1% | 80.7% | 4.02% | 5.35% | 2.71%
16 | CCn1c(-c2nonc2N)nc2cncc(C(=O)NCCNC)c21 | 5.14% | 8.7% | 7.62% | 3.3% | 5.3% | 1.99% | 4.23% | 2.36% | 4.11% | -8.56%
17 | CCN1CCC(C(=O)Nc2n[nH]c3nnc(-c4cccc(F)c4F)cc23)CC1 | 1.7% | -0.98% | -1.38% | 0.49% | 0.51% | 0.15% | 1.71% | 1.05% | 1.43% | 1.6%
18 | Fc1cccc(COc2ccc(Nc3ncncc3C#Cc3ccccc3)cc2Cl)c1 | 5.21% | 2.86% | 4.69% | 4.16% | 11.3% | 2.52% | 4.64% | 3.23% | 1.72% | -5.96%
19 | NS(=O)(=O)c1ccc(N/N=C2\C(=O)Nc3cccc(CCc4ccncc4)c32)cc1 | 6.34% | 3.29% | 8.15% | 3.11% | 4.4% | 1.31% | 4.47% | 2.11% | 3.55% | -0.12%
20 | O=C(O[C@H]1CN[C@H](C#Cc2cc3ncnc(Nc4ccc(OCc5cccc(F)c5)c(Cl)c4)c3s2)C1)N1CCOCC1 | 6.54% | 2.93% | 5.78% | 1.93% | 3.32% | 7.04% | 6.43% | 0.82% | 0.68% | -7.05%
21 | CCOc1ccc2c(-c3ccnc(Nc4cc(OC)cc(C(F)(F)F)c4)n3)cnn2n1 | 3.15% | 2.66% | 7.81% | 5.8% | 11.5% | -0.08% | 1.27% | 6.07% | 9.53% | 0.45%
22 | Cn1c(-c2nonc2N)nc2cnccc21 | 1.83% | 4.55% | 0.38% | 4% | 4.6% | 1.93% | 3.93% | 2.62% | 7.75% | -6.37%
23 | COc1ccc2ncn(-c3cc(O[C@H](C)c4ccccc4C(F)(F)F)c(C(N)=O)s3)c2c1 | 0.84% | -1.93% | -0.53% | 0.27% | 9.42% | -0.81% | 2.16% | 4.37% | 2.94% | 0.07%
